Measured potencies and affinities stand elsewhere. The source made the active and inactive calls.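 How the source made its calls: active means signal drop whose fitted half-maximal concentration is at most twice the top valid dose, in every test run; inconclusive means mixed calls across runs, poor fit, or flat 30 to 70% inhibition; inactive means wrong direction, flat within 30%, or potency beyond limit.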
Assay: RMG-1 ovarian cancer cell viability loss – cherry-pick, dose response (AID 687029);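 further: cells exposed to compound for 96 hours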
Settings: RMG-1 viability, CellTiterGlo ATP luminescence, 96 h; series mostly up to 35 µM

| Compound | outcome |
| --- | --- |
| CC(C)NC(=O)N1Cc2cc(C(=O)NCC(F)(F)F)nc(-c3cccc(-c4cc5ccccc5o4)c3)c2[C@H]1CCO | inactive |
| C[C@@H]1CN([C@@H](C)CO)C(=O)c2cc(NC(=O)Nc3cccc4ccccc34)ccc2O[C@@H]1CN(C)Cc1ccc2c(c1)OCO2 | inactive |
| C[C@@H]1CN([C@H](C)CO)C(=O)c2cc(NS(=O)(=O)c3ccc(F)cc3)ccc2O[C@@H](C)CCCCO[C@H]1CN(C)Cc1ccccc1 | inactive |
| N#C[C@H]1[C@H](c2ccc(C#CC3CCCCC3)cc2)[C@H](CO)N1C(=O)Nc1ccc(F)cc1 | inactive |
| N#Cc1cccc(-c2ccc3c(c2)[C@@H]2[C@@H](CCN2S(=O)(=O)c2ccc(F)cc2)[C@@H](CO)N3)c1 | inactive |
| CCCN(C)C[C@H]1OCCCC[C@@H](C)Oc2ccc(NC(=O)c3ccccc3)cc2C(=O)N([C@H](C)CO)C[C@H]1C | inactive |
| C[C@H]1CCCCO[C@H](CN(C)S(=O)(=O)c2ccc(Cl)cc2)[C@@H](C)CN([C@@H](C)CO)C(=O)c2cc(NS(=O)(=O)c3ccc(F)cc3)ccc2O1 | inactive |
| C[C@@H]1CCCCO[C@@H](CN(C)Cc2ccc(Cl)c(Cl)c2)[C@H](C)CN([C@@H](C)CO)C(=O)c2cc(NC(=O)Nc3ccccc3)ccc2O1 | inactive |
| C[C@@H]1CN([C@H](C)CO)C(=O)c2cc(NS(=O)(=O)c3ccc(Cl)cc3)ccc2O[C@@H](C)CCCCO[C@H]1CN(C)C(=O)C1CCCCC1 | inactive |
| C[C@H]1CCCCO[C@@H](CN(C)S(=O)(=O)c2cccs2)[C@@H](C)CN([C@@H](C)CO)C(=O)c2cc(NS(=O)(=O)c3ccc(Cl)cc3)ccc2O1 | inactive |
| C[C@@H]1CN([C@H](C)CO)C(=O)c2cc(NC(=O)Nc3ccc(F)cc3)ccc2O[C@@H](C)CCCCO[C@H]1CN(C)S(=O)(=O)c1ccc(F)cc1 | inactive |
| C[C@H](CO)N1C[C@H](C)[C@@H](CN(C)Cc2ccc(Cl)c(Cl)c2)OCCCC[C@H](C)Oc2ccc(NC(=O)Nc3ccc(C(F)(F)F)cc3)cc2C1=O | inactive |
| CC(C)CC#Cc1ccc([C@@H]2[C@@H](CO)N3CCCCN(S(=O)(=O)c4ccc(F)cc4)C[C@H]23)cc1 | inactive |
| Cc1noc(C)c1S(=O)(=O)Nc1ccc2c(c1)C(=O)N([C@@H](C)CO)C[C@H](C)[C@H](CN(C)C(=O)Nc1ccc(C(F)(F)F)cc1)OCCCC[C@H](C)O2 | inactive |
| COc1cccc(S(=O)(=O)N2CC[C@@H]3[C@H](CO)Nc4ccc(C5=CCCCC5)cc4[C@@H]32)c1 | inactive |
| Cc1noc(C)c1S(=O)(=O)N(C)C[C@H]1OCCCC[C@@H](C)Oc2ccc(NS(=O)(=O)c3ccc(Cl)cc3)cc2C(=O)N([C@@H](C)CO)C[C@H]1C | inactive |
| Cc1ccc(S(=O)(=O)N(C)C[C@@H]2OCCCC[C@H](C)Oc3ccc(NS(=O)(=O)c4ccc(Cl)cc4)cc3C(=O)N([C@H](C)CO)C[C@H]2C)cc1 | inactive |
| C[C@@H]1CN([C@H](C)CO)C(=O)c2cc(NS(=O)(=O)c3ccc(F)cc3)ccc2O[C@@H](C)CCCCO[C@@H]1CN(C)CC1CCCCC1 | inactive |
| C[C@@H]1CN([C@H](C)CO)C(=O)c2c(c3ccccc3n2C)-c2ccccc2CO[C@H]1CN(C)S(=O)(=O)c1cccc(F)c1 | inactive |
| C[C@@H]1CN([C@@H](C)CO)C(=O)Cc2cc(NC(=O)Nc3ccc(C(F)(F)F)cc3)ccc2O[C@H]1CN(C)S(=O)(=O)c1ccc(F)cc1 | inactive |

| Compound | outcome |
| --- | --- |
| O=C(Nc1ccc(F)cc1)N1CCCCN2[C@@H](CO)[C@@H](c3ccc(-c4cccc(F)c4)cc3)[C@@H]2C1 | inactive |
| O=C(CN1C(=O)c2ccccc2S1(=O)=O)c1ccccc1Cl | inactive |
| C[C@H](CO)N1C[C@H](C)[C@H](CN(C)Cc2ccc(Cl)c(Cl)c2)OCCCC[C@H](C)Oc2ccc(NC(=O)Nc3ccccc3)cc2C1=O | inactive |
| C[C@@H]1CN([C@@H](C)CO)C(=O)c2cccc(NC(=O)c3ccncc3)c2O[C@@H]1CN(C)S(=O)(=O)c1cccs1 | inactive |
| CCSCCc1nnc(NC(=O)Nc2cccc(C(F)(F)F)c2)s1 | inactive |
| Cc1cccc(S(=O)(=O)N2C[C@@H](O)COC[C@@H]3O[C@@H](CC(=O)Nc4ccc(-c5ccccc5)cc4)CC[C@H]32)c1 | inactive |
| C[C@@H]1CCCCO[C@H](CN(C)C)[C@H](C)CN([C@H](C)CO)C(=O)c2cc(NC(=O)Nc3cccc4ccccc34)ccc2O1 | inactive |
| COc1ccc(S(=O)(=O)Nc2ccc3c(c2)CC(=O)N([C@H](C)CO)C[C@H](C)[C@@H](CN(C)Cc2ccc(-c4ccccc4)cc2)O3)cc1 | inactive |
| C[C@H]1CCCCO[C@@H](CN(C)C(=O)Nc2ccc(C(F)(F)F)cc2)[C@@H](C)CN([C@@H](C)CO)C(=O)c2cc(NS(=O)(=O)c3cn(C)cn3)ccc2O1 | inactive |
| Cc1ccc(S(=O)(=O)Nc2ccc3c(c2)C(=O)N([C@@H](C)CO)C[C@@H](C)[C@H](CN(C)S(=O)(=O)c2ccc(Cl)cc2)OCCCC[C@@H](C)O3)cc1 | inactive |
| Cc1ccc(S(=O)(=O)Nc2ccc3c(c2)C(=O)N([C@H](C)CO)C[C@H](C)[C@@H](CN(C)S(=O)(=O)c2cccs2)OCCCC[C@H](C)O3)cc1 | inactive |
| C[C@H](CO)N1C[C@H](C)[C@@H](CN(C)Cc2ccc(Cl)c(Cl)c2)OCCCC[C@H](C)Oc2ccc(NS(=O)(=O)c3ccccc3)cc2C1=O | inactive |
| C[C@@H]1CCCCO[C@@H](CN(C)C(=O)Cc2ccccc2)[C@@H](C)CN([C@@H](C)CO)C(=O)c2cc(NC(=O)Nc3ccc(C(F)(F)F)cc3)ccc2O1 | inactive |
| O=C(C[C@H]1CC[C@H]2[C@@H](COC[C@@H](O)CN2S(=O)(=O)c2ccccc2Cl)O1)N1CCC(Cc2ccccc2)CC1 | inactive |
| C[C@@H]1CCCCO[C@@H](CN(C)C(=O)NC2CCCCC2)[C@H](C)CN([C@@H](C)CO)C(=O)c2cc(NC(=O)Nc3ccc(C(F)(F)F)cc3)ccc2O1 | inactive |
| Cc1noc(C)c1NC(=O)Nc1cccc2c1O[C@H](CN(C)Cc1ccc(C(F)(F)F)cc1)[C@H](C)CN([C@@H](C)CO)C2=O | inactive |
| C[C@@H]1CN([C@H](C)CO)S(=O)(=O)c2ccc(C#Cc3cccc(F)c3)cc2O[C@@H]1CN(C)C(=O)NC1CCCCC1 | inactive |
| C[C@@H]1CN([C@@H](C)CO)C(=O)Cc2cc(NC(=O)Nc3ccc(C(F)(F)F)cc3)ccc2O[C@H]1CN(C)Cc1ccc(Cl)c(Cl)c1 | inactive |
| C[C@H]1CN([C@@H](C)CO)C(=O)Cc2cc(NC(=O)Nc3ccc(C(F)(F)F)cc3)ccc2O[C@H]1CN(C)C(=O)Nc1ccc(C(F)(F)F)cc1 | inactive |
| C[C@@H]1CCCCO[C@@H](CN(C)C(=O)C2CCCCC2)[C@H](C)CN([C@H](C)CO)C(=O)c2cc(NC(=O)Nc3ccc(F)cc3)ccc2O1 | inactive |
